Active and inactive are the calls of the source. Unless noted, the rule behind the calls is not given here.
Experiments:
[1] = HepG2 liver cancer cell viability effects, profiling panel, resazurin fluorescence, 24 h, PK04 Diversity Set (AID 1172); details: higher = more signal
[2] = basal S. cerevisiae growth modulation, no modifier, primary screen, OD600, strain BY4716, 24 h, basal condition (AID 1173); details: OD600, 24 h, higher = more signal, called active from +8 up or from −8 down
[3] = MM1S myeloma cell viability, profiling panel, resazurin fluorescence, basal, 24 h, PK04 Diversity Set (AID 1174); details: higher = more signal, called active from +8 up or from −8 down;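 note: MM1S multiple myeloma cell line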
[4] = molecular target: Dihydroorotate dehydrogenase (quinone), mitochondrial (Plasmodium falciparum (isolate 3D7)) (UniProt Q08210); experiment: PfDHODH enzyme inhibitors, primary screen, biochemical, C-terminal His tag, absorbance 600 nm (AID 1175); details: DCIP absorbance 600 nm, higher = more signal, called active from +8 up or from −8 down;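 note: recombinant parasite enzyme with a five histidine tag at its C terminus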
[5] = P. aeruginosa biofilm formation inhibitors, primary screen, strain PAO1, LB-PBS medium, absorbance 600 nm (AID 1176); details: P. aeruginosa PAO1 growth/biofilm, A600, 12 h; higher = more signal
[6] = S. cerevisiae RM11-1a growth modifiers, primary screen, strain RM11-1a, OD600, basal, 24 h (AID 1177); details: OD600, 24 h, higher = more signal, called active from +8 up or from −8 down;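 note: cultures grown under basal conditions with no added stressor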
[7] = E. coli acrAB mutant growth effects, primary screen, E. coli filamentation inducers, strain DRC39, OD650, 24 h (AID 1178); details: higher = more signal, called active from +8 up or from −8 down;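 note: growth measured as culture turbidity by optical density at 650 nm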
[8] = E. coli acrAB mutant growth effects, primary screen, E. coli filamentation inducers, strain DRC39, OD650, 48 h (AID 1179);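 note: screen aims at cell division blockers that make cells filament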; details: E. coli DRC39 delta-acrAB growth, higher = more signal, called active from +8 up or from −8 down
[9] = RPMI8226 myeloma cell viability, profiling panel, resazurin fluorescence, basal, 24 h, PK04 Diversity Set (AID 1180); details: higher = more signal;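 note: RPMI8826 multiple myeloma cell line at 5000 cells per well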
[10] = molecular target: E3 ubiquitin-protein ligase XIAP (Homo sapiens) (UniProt P98170); experiment: XIAP binders, primary screen, biophysical, small-molecule microarray, fluorescence 635 nm (AID 1181); details: small-molecule microarray binding, higher = more signal;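 note: score merges 667 nm emission and signal to noise over triplicate slides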
[11] = tested on: XIP peptide (Xip251-270) binding; experiment: small-molecule binders of XIP peptide, primary screen, biochemical, small-molecule microarray, fluorescence 635/667 nm, 0.1 µg/mL protein (AID 1182); details: fluorescent protein binding, 635 nm, higher = more signal, called active from +8 up or from −8 down
XIP peptide (Xip251-270) = experiment: small-molecule binders of XIP peptide, primary screen, biochemical, small-molecule microarray, fluorescence 635/667 nm, 0.5 µg/mL protein (AID 1183); details: small-molecule microarray binding, fluorescence 635 nm; higher = more signal
[12] = Plasmodium falciparum growth inhibition, primary screen, strain 3D7, DAPI fluorescence, 100 nL (AID 1184);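 note: parasites grown inside human red blood cells in medium with human serum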; details: P. falciparum 3D7 growth, 3 d, higher = more signal
[13] = molecular target: Homeobox protein Hox-A13 (Mus musculus) (UniProt Q62424); experiment: inhibitors of HoxA13-DNA binding, primary screen, biochemical, fluorescence polarization, labeled oligonucleotide (AID 1185); details: 15 min, higher = more signal, called active from +8 up or from −8 down
[14] = inhibitors of hydroxyurea-induced Chk1 phosphorylation, primary screen, imaging, HeLa, phospho-Chk1 antibody, percent positive cells (AID 1186); details: hydroxyurea-induced phospho-Chk1 immunofluorescence imaging, higher = more signal
[15] = inhibitors of hydroxyurea-induced Chk1 phosphorylation, primary screen, imaging, HeLa, phospho-Chk1 nuclear intensity (AID 1187); details: hydroxyurea-induced phospho-Chk1 immunofluorescence imaging, higher = more signal

Chain of Homeobox protein Hox-A13 (Mus musculus) (Q62424 whole entry, looked up): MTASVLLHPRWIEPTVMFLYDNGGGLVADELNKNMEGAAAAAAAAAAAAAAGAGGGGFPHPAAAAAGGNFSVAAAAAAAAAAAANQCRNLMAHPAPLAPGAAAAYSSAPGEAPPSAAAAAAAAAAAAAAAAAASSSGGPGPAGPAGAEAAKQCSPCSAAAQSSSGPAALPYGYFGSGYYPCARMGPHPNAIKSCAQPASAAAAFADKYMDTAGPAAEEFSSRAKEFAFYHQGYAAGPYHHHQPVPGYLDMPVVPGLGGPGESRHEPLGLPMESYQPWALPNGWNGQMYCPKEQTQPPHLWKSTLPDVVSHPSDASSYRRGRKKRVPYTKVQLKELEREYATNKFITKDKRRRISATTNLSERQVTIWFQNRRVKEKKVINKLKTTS
Chain of E3 ubiquitin-protein ligase XIAP (Homo sapiens) (P98170 whole entry, looked up): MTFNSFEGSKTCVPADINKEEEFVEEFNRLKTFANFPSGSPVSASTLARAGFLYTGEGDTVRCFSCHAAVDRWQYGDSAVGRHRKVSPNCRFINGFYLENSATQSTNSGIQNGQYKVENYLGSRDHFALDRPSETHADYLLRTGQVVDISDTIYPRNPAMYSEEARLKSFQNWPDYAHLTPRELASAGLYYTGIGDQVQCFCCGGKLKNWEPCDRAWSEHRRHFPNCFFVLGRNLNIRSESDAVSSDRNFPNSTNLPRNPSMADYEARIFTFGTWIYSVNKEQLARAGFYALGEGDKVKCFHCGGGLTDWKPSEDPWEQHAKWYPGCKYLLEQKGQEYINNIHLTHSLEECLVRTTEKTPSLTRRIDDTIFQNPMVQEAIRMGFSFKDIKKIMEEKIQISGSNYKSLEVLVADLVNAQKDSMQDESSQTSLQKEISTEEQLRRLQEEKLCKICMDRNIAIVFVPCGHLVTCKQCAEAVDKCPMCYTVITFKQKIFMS
Chain of Dihydroorotate dehydrogenase (quinone), mitochondrial (Plasmodium falciparum (isolate 3D7)) (Q08210 whole entry, looked up): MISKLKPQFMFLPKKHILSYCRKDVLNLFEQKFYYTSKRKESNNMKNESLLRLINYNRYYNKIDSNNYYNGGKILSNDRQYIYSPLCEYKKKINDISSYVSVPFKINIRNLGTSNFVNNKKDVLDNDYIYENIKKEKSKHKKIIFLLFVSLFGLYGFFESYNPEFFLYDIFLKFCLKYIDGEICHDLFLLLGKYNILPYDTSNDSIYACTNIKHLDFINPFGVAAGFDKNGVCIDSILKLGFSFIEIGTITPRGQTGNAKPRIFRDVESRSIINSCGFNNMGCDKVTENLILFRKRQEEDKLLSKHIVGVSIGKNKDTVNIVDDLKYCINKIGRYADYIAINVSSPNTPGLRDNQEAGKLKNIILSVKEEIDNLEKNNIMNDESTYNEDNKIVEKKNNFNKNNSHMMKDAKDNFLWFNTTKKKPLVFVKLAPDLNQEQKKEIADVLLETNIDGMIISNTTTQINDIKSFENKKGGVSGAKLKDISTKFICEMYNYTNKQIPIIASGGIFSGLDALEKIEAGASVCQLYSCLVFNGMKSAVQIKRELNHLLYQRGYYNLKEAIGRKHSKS

Compound	z-score [1]	z-score [2]	z-score [3]	composite z-score [4]	z-score [5]	z-score [6]	z-score [7]	z-score [8]	z-score [9]	composite z-score [10]	composite z-score [11]	composite z-score (XIP peptide (Xip251-270))	z-score [12]	z-score [13]	z-score [14]	z-score [15]
O=C1C2C=CC(C(O)c3ccc(F)cc3)N(Nc3ccc([N+](=O)[O-])cc3)C2C(=O)N1c1ccccc1 (centres undefined)	0.349	0.579 (inactive)	-0.115 (inactive)	-0.0421 (inactive)	0.862 (inactive)	-0.228 (inactive)	-1.47 (inactive)	-0.639 (inactive)	-0.152	0.135	0.224 (inactive)	0.942	-0.255	-4.16 (inactive)	0.137 (inactive)	0.653 (inactive)
NC(=O)[C@@H]1[C@H]2C(=O)O[C@H](c3ccccc3)[C@H](c3ccccc3)N2[C@H](c2ccc(OCCO)cc2)[C@@]12C(=O)Nc1ccc(C#CC3=CCCCC3)cc12	-1.67	0.193 (inactive)	-7.44 (inactive)	0.207 (inactive)	1.82 (inactive)	0.657 (inactive)	-0.0159 (inactive)	-0.668 (inactive)	-6.82	0.543	0.124 (inactive)	0.581	-0.962	1.05 (inactive)	-0.0315 (inactive)	0.0692 (inactive)
NCCCCCNC(=O)[C@H]1C[C@H]2C(=O)N3CCC[C@H]3C(=O)N2[C@H]1c1ccc(O)cc1	-0.0962	-0.0403 (inactive)	-0.225 (inactive)	-0.572 (inactive)	0.174 (inactive)	-0.835 (inactive)	-0.363 (inactive)	-0.39 (inactive)	-0.485	0.247	0.705 (inactive)	0.718	-0.0006	-2.09 (inactive)	-0.15 (inactive)	-0.265 (inactive)
C=CCN(Cc1ccccc1)C(=O)C(c1cccs1)N(C(=O)/C=C\C(=O)O)c1ccc(CCOCCO)cc1 (centres undefined)	-0.552	0.25 (inactive)	0.222 (inactive)	-1.54 (inactive)	0.742 (inactive)	-1.18 (inactive)	0.368 (inactive)	0.651 (inactive)	0.424	-0.249	-0.524 (inactive)	0.625	0.155	0.12 (inactive)	-1.25 (inactive)	-0.565 (inactive)
O=C1OCC=C[C@H]2OC34C=CCN(CCN5CCOCC5)C(=O)[C@H]3N(CCO)C(=O)[C@@H]4[C@@H]12 (some centres undefined)	0.226	-0.0819 (inactive)	-0.176 (inactive)	-0.424 (inactive)	-0.608 (inactive)	-0.31 (inactive)	-0.533 (inactive)	-0.385 (inactive)	-0.386	-0.28	0.218 (inactive)	0.775	0.703	-5.02 (inactive)	-0.474 (inactive)	-0.371 (inactive)
C=CC1c2cc(O)c(OC)cc2CCN1Cc1cccc(OC(F)(F)F)c1 (centres undefined)	0.125	-16.7 (active)	-4.17 (inactive)	-5.06 (inactive)	0.0898 (inactive)	-13.7 (active)	1.2 (inactive)	0.738 (inactive)	-2.3	0.0304	1.81 (inactive)	0.918	-1.8	-4.91 (inactive)	0.08 (inactive)	0.362 (inactive)
COCC(=C=CC[C@H](O)c1cccc(OCCO)c1)CCO	0.72	0.161 (inactive)	0.491 (inactive)	-0.326 (inactive)	0.154 (inactive)	0.896 (inactive)	0.128 (inactive)	0.398 (inactive)	0.557	0.0153	1.15 (inactive)	0.433	0.547	-2.29 (inactive)	-0.0132 (inactive)	-0.479 (inactive)
CCOC(=O)C[C@H]1[C@H](OC(=O)c2cc3ccccc3oc2=O)[C@@H](NC(=O)CC(C)C)c2cc(OCCCO)ccc2N1C(=O)c1ccccc1	-0.683	-1.9 (inactive)	0.338 (inactive)	-2.94 (inactive)	-1.39 (inactive)	-0.544 (inactive)	1.94 (inactive)	1.08 (inactive)	-0.0988	-0.117	-0.131 (inactive)	0.495	-1.89	-1.53 (inactive)	-0.315 (inactive)	0.0139 (inactive)
[N-]=[N+]=Nc1ccccc1C[C@]1(C(=O)N2CCCCC2)COC(c2ccc(OCCCO)cc2)=N1	0.508	-1.44 (inactive)	-0.823 (inactive)	1.78 (inactive)	-0.248 (inactive)	0.266 (inactive)	1.18 (inactive)	0.344 (inactive)	0.552	0.054	1.98 (inactive)	0.204	-2.29	-6.17 (inactive)	0.118 (inactive)	-0.232 (inactive)
COc1ccc([C@H]2OC[C@@H]3CCC(=O)N32)cc1	0.219	0.242 (inactive)	0.526 (inactive)	-0.0915 (inactive)	-0.133 (inactive)	0.189 (inactive)	0.905 (inactive)	0.593 (inactive)	0.131	-0.199	0.467 (inactive)	0.394	0.401	0.119 (inactive)	-0.208 (inactive)	-0.183 (inactive)
COC(=O)C[C@H]1O[C@@H](CCc2ccccc2)[C@@H](C)[C@@H]1[Si](C)(C)c1ccc(OC)cc1	0.294	-0.938 (inactive)	-0.229 (inactive)	0.656 (inactive)	-0.529 (inactive)	0.725 (inactive)	-0.0089 (inactive)	-1.12 (inactive)	-0.206	0.152	-0.633 (inactive)	-0.919	-1.63	-4.56 (inactive)	0.0465 (inactive)	0.33 (inactive)
CC1CC/C=C\[C@H]2OC34C=CCN(Cc5ccccc5)C(=O)[C@H]3N(C(C)CO)C(=O)[C@@H]4C2C(=O)O1 (some centres undefined)	0.36	-1.39 (inactive)	0.678 (inactive)	-0.166 (inactive)	-0.525 (inactive)	-0.0642 (inactive)	0.492 (inactive)	1 (inactive)	0.233	0.0772	-0.49 (inactive)	0.0057	-0.562	-5.87 (inactive)	-0.682 (inactive)	-0.602 (inactive)
O=C(NCCN1CCOCC1)[C@@H]1c2ccccc2C(=O)N(Cc2cc(C(F)(F)F)cc(C(F)(F)F)c2)[C@H]1c1ccc(CO)cc1	-0.731	0.164 (inactive)	0.0896 (inactive)	0.434 (inactive)	0.224 (inactive)	0.842 (inactive)	1.06 (inactive)	0.321 (inactive)	0.0838	-0.242	0.532 (inactive)	0.304	-1.27	-4 (inactive)	-0.24 (inactive)	-0.268 (inactive)
[N-]=[N+]=NCc1ccccc1[C@@H]1OC(c2ccc(OCCCO)cc2)=N[C@]1(CCS(=O)(=O)c1ccccc1)C(N)=O	-0.493	-0.583 (inactive)	-0.163 (inactive)	-0.449 (inactive)	-0.651 (inactive)	0.573 (inactive)	0.0745 (inactive)	0.859 (inactive)	0.0529	0.243	0.57 (inactive)	0.869	-0.397	-3.55 (inactive)	-0.0248 (inactive)	0.227 (inactive)
CC(C)OC(=O)C=C1C[C@@H](c2cccc(Cl)c2)O[C@@H](c2cccc(Cl)c2)O1	-0.307	-2.84 (inactive)	0.147 (inactive)	-0.516 (inactive)	0.959 (inactive)	-0.587 (inactive)	-0.581 (inactive)	0.323 (inactive)	-1.03	0.0307	0.262 (inactive)	-0.226	-0.642	-2.09 (inactive)	0.193 (inactive)	-0.0046 (inactive)
O=C(CS)NCCCCCNC(=O)[C@H]1C[C@H]2C(=O)NCC(=O)N2[C@H]1c1ccc(O)cc1	1.33	-0.208 (inactive)	1.5 (inactive)	-0.522 (inactive)	-0.832 (inactive)	-1.3 (inactive)	0.268 (inactive)	0.0249 (inactive)	1.21	0.0621	-0.344 (inactive)	0.149	0.201	-1.2 (inactive)	-0.831 (inactive)	-0.795 (inactive)
COCCOC(=O)N1C(=O)[C@@]2(c3ccccc31)[C@H](c1ccc(OCCO)cc1)N1[C@H](c3ccccc3)[C@H](c3ccccc3)OC(=O)[C@H]1[C@@H]2C(=O)N1CCc2cc(OC)c(OC)cc2C1	-0.14	1.57 (inactive)	0.102 (inactive)	-2.08 (inactive)	1.79 (inactive)	2.94 (inactive)	0.43 (inactive)	0.736 (inactive)	0.994	-0.153	0.933 (inactive)	0.919	-2.15	2.01 (inactive)	0.147 (inactive)	0.0081 (inactive)
C=CC[C@]1(C(=O)NCc2ccccc2)N=C(c2ccc(OCCCO)cc2)O[C@H]1c1ccccc1CN=[N+]=[N-]	0.238	-0.0802 (inactive)	-0.871 (inactive)	0.548 (inactive)	1.06 (inactive)	0.149 (inactive)	-0.0443 (inactive)	-1.25 (inactive)	-0.328	-0.0322	-0.274 (inactive)	0.338	-2.53	0.343 (inactive)	-0.158 (inactive)	-0.402 (inactive)
COCC(=C=CC[C@@H](O)c1ccc(OCCO)cc1)C[C@@H](O)c1ccccn1	-0.495	-0.58 (inactive)	-0.46 (inactive)	-2.5 (inactive)	1.05 (inactive)	-0.0975 (inactive)	0.0525 (inactive)	0.0639 (inactive)	-0.104	0.0785	1.51 (inactive)	-0.161	0.797	-5.97 (inactive)	0.117 (inactive)	0.265 (inactive)

Reference: PubChem BioAssay
